Compounds without any hit were thinned out: in the full panel of roughly 83,000, 20% have a hit.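 Method: cells in 96-well plates; compound added at one concentration; 48 h incubation; percent growth measured; values under 10 scored active.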 Values without a mark were called inactive. The source made the active and inactive calls.
Assays:
Assay in all cases: NCI-60 one-dose screen, 48 h (100 = growth as untreated, 0 = no growth, -100 = all killed)
Details in all cases: 10 µM unless noted
SR leukemia = tested on: SR leukemia
RPMI-8226 leukemia = tested on: RPMI-8226 leukemia
OVCAR-8 ovarian = tested on: OVCAR-8 ovarian
OVCAR-5 ovarian = tested on: OVCAR-5 ovarian
OVCAR-4 ovarian = tested on: OVCAR-4 ovarian
SK-OV-3 ovarian = tested on: SK-OV-3 ovarian
IGROV1 ovarian = tested on: IGROV1 ovarian
OVCAR-3 ovarian = tested on: OVCAR-3 ovarian
HS 578T breast = tested on: HS 578T breast
NCI/ADR-RES ovarian = tested on: NCI/ADR-RES ovarian

Structure (SMILES)	growth (SR leukemia)	growth (RPMI-8226 leukemia)	growth (OVCAR-8 ovarian)	growth (OVCAR-5 ovarian)	growth (OVCAR-4 ovarian)	growth (SK-OV-3 ovarian)	growth (IGROV1 ovarian)	growth (OVCAR-3 ovarian)	growth (HS 578T breast)	growth (NCI/ADR-RES ovarian)
O=C(NN1C(=O)CSC1c1cccc([N+](=O)[O-])c1)c1ccc(NC(=O)c2ccccn2)cc1 (configuration not stated)	20.5%	103%	99.5%	92.6%	110%	104%	90%	103%	103%	90.8%
Nc1cc(Br)cc2c1[nH]c(=O)c1ccccc12	90.7%	96.1%	86.2%	92.3%	84.2%	105%	114%	94.4%	91.6%	91.7%
CCOC(=O)c1[nH]cc2c1CCc1sc(Nc3ccccn3)nc1-2	56.8%	45%	83.1%	109%	72.7%	100%	97.6%	82.2%	95.6%	72.5%
Nc1ccc(-c2ccncc2)cc1NC(=O)N1CCCC1	91.8%	82.2%	85.3%	109%	101%	92.2%	99.4%	99.3%	93.7%	81.8%
Cc1nn(-c2ccc([N+](=O)[O-])cc2)c2ncnc(N/N=C/c3ccccc3O)c12	4.55% (active)	1.23% (active)	14.5%	55.8%	16.5%	3.11% (active)	9.22% (active)	27.3%	44%	6.28% (active)
COC1C(O)CC(OC2CC(OC3CC(O[C@@H]4C(=O)c5c(cc6cc(OC7CC(OC8CC(O)C(O)C(C)O8)C(O)C(C)O7)c(C)c(O)c6c5O)CC4[C@H](OC)[C@@H](O)C(C)=O)OC(C)C3O)OC(C)C2O)OC1C (some centres not stated)	4.82% (active)	7.39% (active)	8.72% (active)	12%	16.9%	22.2%	17.4%	5.36% (active)	21.7%	68.8%
CC(C)NS(=O)(=O)/N=C1\NC(=O)NC1=C(Cl)Cl	19.7%	91.1%	96.2%	115%	106%	102%	97.1%	98.5%	97.9%	98.5%
COc1ccc(Oc2ccc(/C=C/C(=O)c3ccc(OC)c(OC)c3)cc2)cc1	50.9%	54.7%	73.8%	112%	62.8%	97.3%	85.5%	86.7%	88.2%	83.4%
O=C(/C=C/c1ccco1)Nc1ncc(Cc2cc(Cl)ccc2Cl)s1	12.1%	23%	14.1%	34%	56.8%	31.9%	21.3%	-44% (active)	8.67% (active)	-0.63% (active)
CCCn1c(=S)sc2c(NNC(C)=O)nc(C)nc21	158%	93.1%	102%	98%	101%	99.9%	37.1%	118%	97.7%	101%
COc1ccc2c(c1)oc1c(C)c3c(c(C)c12)C(=O)N(CCOS(C)(=O)=O)C3=O	65.8%	94%	103%	91.6%	100%	120%	88.4%	118%	109%	97.7%
C/C(Cc1ccc(Cl)cc1)=C(\c1ccc(OCCN2CCCCCC2)cc1)c1ccc(OC(=O)c2ccccc2)cc1	-14.3% (active)	-24.6% (active)	34.5%	68.7%	36.6%	86.9%	24.4%	59.1%		47%
COc1ccc(C2CC(n3ccnc3)c3cc(OC)c(OC)c(OC)c32)cc1O (configuration not stated)	35.4%	94.6%	89.2%	107%	100%	86.3%	82.4%	57.1%		93.9%
CCOC(=O)c1c(NC(=O)c2ccccc2)sc2c3c(ccc12)OCN(C)C3	-39.6% (active)	-46.2% (active)	28.5%	-0.612% (active)	61.8%	88.5%	18.6%	52.1%		5.26% (active)
